Assay outcomes deposited in PubChem BioAssay by National Center for Advancing Translational Sciences (NCATS).
Tau fibril FP: inhibitors of human tau fibril formation; 280,000 tested, 0.39% active; P10636; Potency, µM (doses to about 57.7 µM), without a hit: at the highest dose activity, negative = inhibition, usual class: inhibitors; K18 P301L tau heparin fibrillization, Alexa594 FP, 6 h; further: potency means the concentration at half of the fitted maximal effect; nearly all actives have a fitted effect of over 55% in size
Target sequence (P10636 561-689 P618L limits assumed): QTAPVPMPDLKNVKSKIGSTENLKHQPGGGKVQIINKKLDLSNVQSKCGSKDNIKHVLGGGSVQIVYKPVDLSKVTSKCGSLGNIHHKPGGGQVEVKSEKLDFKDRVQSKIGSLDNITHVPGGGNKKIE
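Read-out: fluorescence polarization of Alexa 594-labeled tau (0.24 uM), 555 nm excitation, 632 nm emission. Mixtures held 15 uM unlabeled K18 P301L, compound and 20 uM heparin, pH 7 acetate buffer, incubated 6 hr at 37 C.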
Tau fibril ThT: blocks human tau fibril formation measured by thioflavin T | P10636 | recombinant tau K18 P301L, heparin-induced fibrillization, ThT fluorescence | Potency, µM (doses to about 57.4 µM), inactives show at the top dose activity, negative = inhibition, usual class: inhibitors | 270,000 tested, 2.1% active; further: potency means the concentration at half of the fitted maximal effect; nearly all actives have a fitted effect of over 55% in size
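Heparin-induced fibrillization of the P301L-mutant K18 repeat-domain fragment of human tau was followed by ThT binding in quantitative high-throughput format.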
Coupling enz: coupling enzyme interference in Giardia aldolase counter-screen. 290,000 tested, 0.67% active. coupling enzyme system counterscreen, AmpLite Red fluorescence. activity change, negative = inhibition, % at 58.2 µM, hits read low. AID 2472; in the data active means activity change below about -30%
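Activity here indicates interference with the coupling reaction, not aldolase inhibition. Compounds at 57.5 uM final met coupling enzymes for 10 min at RT; substrate and AmpLite Red detection followed, with a 525/598 nm fluorescence read after 20 min.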
Tau fluor cs: counter-screen for tau fibril formation inhibitors. tau K18 P301L (four-repeat tau fragment) Alexa594 fluorescence, heparin fibrillization. Potency, µM (highest dose often 57.7 µM), for inactives: top-dose activity change, negative = decrease. 280,000 tested, 0.93% active. AID 1463; further: potency means the concentration at half of the fitted maximal effect; nearly all actives have a fitted effect of over 55% in size
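Human K18 P301L tau (15 uM unlabeled plus 0.24 uM Alexa 594-labeled, final) in 100 mM sodium acetate pH 7 was mixed with compound and 20 uM heparin and incubated 6 hr at 37 C.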
* = called active by the depositor; u = inconclusive; x = not tested or not shown; [ ] = dose if it differs, or a comment. Compounds with a hit are over-represented: about 2.7% of the library has one in this group of screens. Unless noted, the call rests on the fitted dose curve; in most records, active means well fitted curve in the direction sought with a large enough effect; inconclusive means small, poorly fitted or top-dose-only effect, or another doubt; inactive means no such curve, though single readings can be large; an effect the other way counts as inactive or inconclusive. On the % scale 0 is the no-effect control and ±100 the full control effect.

SMILES	Tau fibril FP	Tau fibril ThT	Coupling enz	Tau fluor cs
COc1cc(-c2nc3cccc(C)n3c2Nc2ccc3c(c2)OCCO3)ccc1O	4%	u	x	18µM*[quencher]
O=C(Cn1c(=O)n(CCc2ccccc2)c(=O)c2cccnc21)Nc1ccc(F)cc1	u	11%	x	-11%
CC(=O)c1ccc(NC(=O)CSc2nnc(-c3ccco3)c(-c3ccco3)n2)cc1	8.9µM*	4µM*	-13	u
O=C(N/N=C/C(Cl)=C/c1ccc([N+](=O)[O-])cc1)C(=O)Nc1ccc(C(=O)O)cc1	0%	3.5µM*	1	-28%
N#C/C(=C/c1ccco1)C(N)=S	u	28µM*	-29	u
O=C(CSc1nccn1Cc1ccc(F)cc1)Nc1nc2ccccc2s1	-8%	-6%	x	u
CCN(C(=O)CSc1nc2n[nH]c(C)c2c(=N)n1-c1ccc(Cl)c(C)c1)c1cccc(C)c1	x	x	0	x
O=C(c1cc(C(F)(F)F)cc(C(F)(F)F)c1)N1CCC2(CCCN(c3ccncc3)C2)CC1	x	x	0	x
Nc1c[n+](N2CCOCC2)no1	u	7.1µM*	6	-21%
COc1cc(C(=O)N(Cc2cccnc2)Cc2cc3cc4c(cc3[nH]c2=O)OCCO4)cc(OC)c1OC	4%	9%	-50*	14%
CCOC(=O)c1cnc2ccccc2c1Nc1ccc(N2CCOCC2)cc1	1%	u	x	-27%
COc1ccc2c(c1)OC1(O)COc3cc(OC)c(OC)cc3C1=C2 (configuration not stated)	u	5.6µM*	-5	u
CNc1ccc(/C=C(\CCC(=O)O)c2nc3ccccc3s2)cc1[N+](=O)[O-]	-16%	3.2µM*	1	u
Cc1ccc([C@H]2Nc3ccc(S(=O)(=O)Nc4cccc(Cl)c4C)cc3[C@H]3C=CC[C@H]32)cc1	-8%	13µM*	x	u
COc1ccc(Nc2cc(C(=O)NCCCN3CCOCC3)c3ccccc3n2)c(OC)c1	9%	u	0	-25%
CCC(/C=C1\Sc2ccc(OC)cc2N1CCO)=C\c1sc2ccc(OC)cc2[n+]1CCO	-13%	1.1µM*	-15	0.4µM*[fluorescent]
O=c1c2ccccc2n2c(-c3ccccc3F)nnc2n1CCc1ccccc1	-1%	-1%	x	-19%
Cc1ccc2nc(NC(=O)C3CCN(S(=O)(=O)c4cc([N+](=O)[O-])ccc4Cl)CC3)sc2c1	6%	u	-1	u
Cc1oc2c(c1C(=O)N1CCC(C)CC1)C(=O)c1ccccc1C2=O	0%	-11%	-46*	-17%
CCOC(=O)c1c(C)n(C)c2cc([N+](=O)[O-])c(O)c([N+](=O)[O-])c12	-7%	8.9µM*	1	-22%
COc1ccc(OC)c(NC(=O)CSc2ncc3c(n2)-c2ccccc2N(C)S3(=O)=O)c1	4%	-1%	x	-26%
CN1CCc2c(sc3nc(NN)n(Cc4ccccc4)c(=O)c23)C1	-13%	16µM*	-4	u
CCOc1cc(Br)c(C2C(C(=O)OC)=C(C)NC3=C2C(=O)c2ccccc23)cc1OCC (configuration not stated)	11%	u	x	u
CCC(=O)NC1=C(Cl)C(=O)C(NC(=O)CC)=C(Cl)C1=O	3.5µM*	2µM*	-90*	u
COc1ccc(/C(C)=N/Nc2nncc3ccccc23)cc1	x	x	-2	x
SMILES	Tau fibril FP	Tau fibril ThT	Coupling enz	Tau fluor cs
Cc1ccc(SCc2[nH]nc3c2C(c2ccc(C)o2)C(C#N)=C(N)O3)cc1 (configuration not stated)	u	14µM*	-10	u
COc1ccc(-c2nc(CSc3nnc(C)n4c3cc3sccc34)c(C)o2)cc1	u	-7%	x	11%
OC[C@@H](O)[C@H](O)C(/C=N/Nc1ccccc1)=N\Nc1ccccc1	-13%	28µM*	-6	u
CCOC(=O)Cn1nc(N2CCN(c3ccc(F)cc3)CC2)ccc1=O	4%	-7%	x	-6%
Nc1cc(Cl)nc(N/N=C/c2ccc([N+](=O)[O-])cc2)n1	4%	5.6µM*	-3	-23%
Cc1ccc(CNC(=O)c2ccc(CSCc3ccc(Cl)cc3)o2)cc1	-1%	-14%	x	-11%
COc1cc2c(cc1OC)C1O[C@](c3ccsc3)(C2)Oc2c1c(=O)oc1ccc(F)cc21	x	x	-4	x
CC1(OC(=O)CCc2ccccc2)C(=O)C=C2C=C3CCCN3C=C2C1=O (configuration not stated)	u	3.5µM*	-19	-24%[11.6 µM]
O=C(Nc1ccc2ccccc2c1)N1CCN(c2ncccc2C(F)(F)F)CC1	-2%	-5%	-50*	-7%
C1=CC2c3ccccc3NC(c3ccncc3)C2C1 (configuration not stated)	u	22µM*	-41*	u
NCCSSCCN	u	14µM*	7	-19%
Cc1nc2cc(C)c(C)cc2s1	-1%	9%	0	6%
N=C1S/C(=C\c2ccco2)C(=O)N1c1nccs1	-2%	16µM*	-4	-22%
COc1cccc(-c2nc(SCC(=O)NCC3CCCO3)c(-c3ccc(C)cc3)[nH]2)c1 (configuration not stated)	13%	-9%	x	u
Cc1nc2cc(N=NC3=C(O)CCCC3=O)ccc2s1	-4%	16µM*	-3	-26%
N#CC(C#N)=C1C=CC=CN1/C(=C\c1ccco1)C(=O)c1ccc(Br)cc1	u	11µM*	-6	-28%
Cc1ccc(C(=O)Nc2cc3cc(Cl)ccc3oc2=O)cc1	-2%	-10%	x	2%
CCOC(=O)c1c(NC(C)=O)c2c3c(sc2n1Cc1nc(-c2cccc(C)c2)oc1C)CCCC3	-5%	-5%	x	-2%
Cc1ccc(N2CCN(c3ncnc4onc(-c5ccc(F)cc5)c34)CC2)c(C)c1	0%	-5%	x	-14%
CC1CCCC2(C1)NC(=S)c1c(sc3c1CCCC3)N2 (configuration not stated)	u	18µM*	3	u
COc1ccc(NC(=O)CCc2nc3c(C)nn(-c4ccc(C)cc4)c3n(C)c2=O)c(OC)c1	3%	3%	x	9%
CCC1CO/C(=C(\C(Cl)=C(Cl)Cl)[N+](=O)[O-])N1 (configuration not stated)	u	35µM*	-1	-19%
O=[N+]([O-])c1ccc2c(c1)N([O-])C1(CCCCC1)[N+]2=O	11µM*	3.5µM*	-51*	u
NS(=O)(=O)c1cc(C(=O)N=Nc2c(O)[nH]c3ccccc23)ccc1Cl	1%	14µM*	-1	-30%
COc1ccc(C2=C(C)C(=NCc3ccc(OC(C)C)cc3)NS2(=O)=O)cc1	u	-4%	x	u
SMILES	Tau fibril FP	Tau fibril ThT	Coupling enz	Tau fluor cs
CCOc1ccc(NS(=O)(=O)c2ccc3nc(-c4ccccc4)[nH]c3c2)cc1	20µM*	8%	x	u
CCOC(=O)C1CCN(C(=O)c2ccco2)CC1	-6%	-4%	3	-9%
COc1cc(NC(=O)N2CCC3(CC2)Nc2cc(F)ccc2-n2cccc23)cc(OC)c1OC	u	-11%	x	13µM*[quencher]
CCCOc1cccc(C(=O)Nc2ccc(-c3cc4ccccc4oc3=O)c(C)c2)c1	-13%	-6%	x	-22%
COc1ccc(C(=O)/C=C2\Sc3ccccc3N2C)cc1	12%	u	-27	-17%
O=C(N/N=C/c1ccc(-c2cccc([N+](=O)[O-])c2)o1)c1ccccc1O	7%	8.9µM*	1	u
